# Data as given in PubChem BioAssay (NCI).
# The panel holds about 83,000 compounds, 20% with a hit somewhere; the sample as a whole holds those more often.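 Cells were grown in 96-well plates and exposed to the test compound at a single concentration for 48 hours; results are reported as percent growth, with values below 10 considered active.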 A number with no mark means an inactive call. The source made the active and inactive calls.
# Tests used:
# Test in all cases: NCI-60 one-dose screen, 48 h (100 = growth as untreated, 0 = no growth, -100 = all killed)
# [1] = test system: HCT-15 colon; conditions: 10 µM unless noted
# [2] = test system: HT29 colon; conditions: 10 µM unless noted
# [3] = test system: SNB-75 CNS; conditions: 10 µM unless noted
# [4] = test system: SNB-19 CNS; conditions: 10 µM unless noted
# [5] = test system: U251 CNS; conditions: 10 µM unless noted
# [6] = test system: PC-3 prostate; conditions: 10 µM unless noted
# [7] = test system: SK-MEL-5 melanoma; conditions: 10 µM unless noted
# [8] = test system: UACC-62 melanoma; conditions: 10 µM unless noted
# [9] = test system: LOX IMVI melanoma; conditions: 10 µM unless noted
# [10] = test system: SK-MEL-28 melanoma; conditions: 10 µM unless noted
# [11] = test system: SK-MEL-2 melanoma; conditions: 10 µM
# [12] = test system: EKVX NSCLC; conditions: 10 µM unless noted
# [13] = test system: SN12C renal; conditions: 10 µM unless noted
# [14] = test system: UO-31 renal; conditions: 10 µM unless noted
# [15] = test system: TK-10 renal; conditions: 10 µM unless noted
# [16] = test system: ACHN renal; conditions: 10 µM unless noted
# [17] = test system: CAKI-1 renal; conditions: 10 µM unless noted
# [18] = test system: A498 renal; conditions: 10 µM unless noted
# [19] = test system: CCRF-CEM leukemia; conditions: 10 µM unless noted
# [20] = test system: MOLT-4 leukemia; conditions: 10 µM unless noted
SMILES,growth [1],growth [2],growth [3],growth [4],growth [5],growth [6],growth [7],growth [8],growth [9],growth [10],growth [11],growth [12],growth [13],growth [14],growth [15],growth [16],growth [17],growth [18],growth [19],growth [20]
CC(=O)Oc1ccccc1C(=O)N=C1[Se]CCN1C(=O)c1ccccc1OC(C)=O,-36.1% (active),0.805% (active),-65.2% (active),-48.8% (active),-63.6% (active),-49.7% (active),-57.6% (active),-57.8% (active),-49% (active),-27.9% (active),-18.4% (active),-39% (active),-30% (active),-91% (active),-72.3% (active),-91.5% (active),-97.7% (active),-94% (active),18.6%,6.05% (active)
COc1cc(C(=O)NNC(=O)c2ccc(NC(=O)CCl)cc2)cc(OC)c1OC,86.4%,60.5%,87.4%,88.9%,11.1%,66.1%,77.9%,66.9%,28.9%,86.9%,80.7%,92.4%,65.9%,80.1%,107%,89.8%,98.2%,85.9%,33%,57.2%
Cc1ccccc1Nc1nc2nonc2nc1Nc1cccc(C)c1C,44.8%,46.9%,75.8%,52.7%,29.9%,42.2%,5.63% (active),22.8%,54%,79.7%,24.9%,27.2%,44.3%,51.4%,56.4%,52.6%,48.9%,,50.6%,53.5%
CCOC(=O)C1=C(C)N=C2Sc3cc(OC(F)(F)F)ccc3N2[C@H]1c1ccccn1,13.7%,39.2%,63.4%,37.9%,23.1%,50.9%,38.5%,28.3%,32.9%,42.4%,43.6%,26.8%,47.4%,33.1%,51.1%,32.8%,27.9%,,43.3%,29.5%
CCCCCCCC(=O)SCC/C=C/[C@@H]1CC(=O)NCc2cccc(n2)C2=N[C@@](C)(CS2)C(=O)N[C@@H](C(C)C)C(=O)O1,2.94% (active),0.997% (active),31.3%,14.3%,-32.1% (active),11.5%,-93.9% (active),-64.1% (active),-94.3% (active),1.51% (active),-1.86% (active),22.2%,22.6%,-8.17% (active),-16.1% (active),-11.8% (active),-38.8% (active),,30.6%,14.3%
COc1ccc(C2CC(=O)c3c(O)c(OC)c(OC)c(OC)c3O2)cc1O (centres undefined),9.19% (active),101%,39.9%,36.9%,25.7%,31.2%,18.9%,35.2%,40.9%,52.9%,48.8%,50.4%,45.4%,51.6%,70.6%,40.4%,38.9%,,24.2%,22%
CCc1nc2ccc(Cc3ccc(C(=O)NO)cc3)cc2c(=O)n1CCc1ccccc1,-43.2% (active),-40.8% (active),-20.8% (active),-44.9% (active),-71.4% (active),-66.5% (active),-65.6% (active),-57.7% (active),-76.2% (active),-36% (active),-33.4% (active),-23.3% (active),-20.5% (active),-63.4% (active),-29.7% (active),-35.3% (active),-37% (active),-75.9% (active),2.95% (active),-18.7% (active)
Fc1ccc(NCc2cn(-c3ccccc3)nc2-c2ccc(OCc3ccccc3)cc2)cc1Cl,92.2%,71.3%,77.7%,95.1%,97.1%,79.9%,101%,90.7%,96.7%,98.9%,91.9%,85.7%,91.6%,75%,93.7%,91%,82.9%,119%,92%,85.8%
COc1cnc2c(c1)C(=O)c1c-2n(CCCn2ccnc2)c(=O)c2cc(Cl)ccc12,28.9%,-31.5% (active),19%,20.2%,-31% (active),24.8%,-49.9% (active),-43.1% (active),-52.5% (active),52.2%,50%,40.2%,10%,-0.232% (active),45.9%,-3.65% (active),11.9%,-41.2% (active),-11.9% (active),-23.6% (active)
O=C1/C(=C\c2cccc(OCCCCCOc3ccc(Cl)cc3)c2)N=C2SCCCN12,57.7%,67.4%,71.3%,75%,74.1%,28.8%,-6.82% (active),56.6%,67.1%,58.7%,41.2%,37.2%,77.6%,39.4%,56.7%,49.3%,52.7%,39.6%,55.9%,36.7%
Cc1nn(-c2nc3ccccc3[nH]2)c2c1C(c1ccc(O)cc1)CC(=O)N2 (centres undefined),70.6%,83.9%,27.8%,84.1%,76.4%,77.7%,85.3%,84.9%,85.2%,80.4%,51%,109%,101%,69.3%,86.9%,97%,89.9%,,17.7%,-14.4% (active)
COc1ccc(OC)c(NC2=C(SCCc3ccccc3)C(=O)c3ccccc3C2=O)c1,64.2%,106%,78%,82.2%,77%,64.7%,80.9%,62.1%,66.4%,108%,73.2%,77.3%,91.2%,61.6%,110%,77.2%,63.7%,,122%,80.4%
COc1cnc2c(c1)C(=O)c1c-2n(CCCN2CCC(N)CC2)c(=O)c2cc([N+](=O)[O-])ccc12,49%,36.5%,60.9%,39.8%,39.4%,40.7%,72.4%,49.8%,21.2%,116%,109%,75.7%,21.6%,63.7%,82.6%,19.8%,45.2%,62.6%,1.69% (active),0.263% (active)
COc1cnc2c(c1)C(=O)c1c-2n(CCCNC2=NCCS2)c(=O)c2cc(Cl)ccc12,-69.2% (active),-82.7% (active),57.9%,-29.7% (active),-89.7% (active),20.5%,39.4%,-76.6% (active),-90.5% (active),90.8%,90.5%,-35.8% (active),-49.4% (active),-80.6% (active),-17.7% (active),-91.8% (active),-91.8% (active),-13% (active),-23% (active),-41.5% (active)
O=C(NO)c1ccc(Cn2c(=O)n(-c3ccccc3F)c(=O)c3ccccc32)cc1,20.6%,9.88% (active),-3.9% (active),6.93% (active),-85.3% (active),-33.6% (active),-19.2% (active),-46.2% (active),-86.4% (active),-21.5% (active),-3.95% (active),6.72% (active),11.5%,27.2%,6.07% (active),22%,25%,-34.7% (active),2.07% (active),-8.31% (active)
COc1cnc2c(c1)C(=O)c1c-2n(CCCN2CCOCC2)c(=O)c2cc(Cl)ccc12,43.9%,8.04% (active),45.9%,28.6%,8.25% (active),32%,-9.63% (active),4.37% (active),-36.6% (active),66.4%,92.1%,54.2%,21.6%,13.8%,83.1%,6.75% (active),18.3%,-2.15% (active),1.33% (active),-17.8% (active)
